Results taken from PubChem BioAssay (NCI).
Compounds without any hit were thinned out: in the full panel of roughly 79,000, 15% have a hit. A number with no mark means an inactive call. Active and inactive are the calls of the source. No stated cut-off is given here; in the data, active means growth inhibition above about 70%; inactive means the rest.

Tests used:
[1] = NCI Yeast Anticancer Drug Screen. Data for the rad50 strain (AID 155);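 further: 0% = growth of vehicle-only cultures of the same strain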; conditions: S. cerevisiae rad50 strain growth inhibition, stronger effect = higher value
Procedure, shortened: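 Inhibition values express reduced yeast growth in compound-treated cultures relative to vehicle-treated controls.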

[2] = NCI Yeast Anticancer Drug Screen. Data for the mec2-1 strain (AID 157); conditions: S. cerevisiae mec2-1 strain, stronger effect = higher value
Procedure, shortened: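 Readout is yeast growth inhibition, normalised to vehicle-treated controls, in the mec2-1 strain exposed to compound.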

[3] = NCI Yeast Anticancer Drug Screen. Data for the sgs1 mgt1 strain (AID 161);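 further: 0% = growth of cultures given vehicle only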; conditions: S. cerevisiae sgs1 mgt1 strain, stronger effect = higher value
Procedure, shortened: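 This yeast growth screen uses a strain with defined DNA-repair lesions; compound-treated growth is compared with vehicle-treated growth.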

[4] = NCI Yeast Anticancer Drug Screen. Data for the cln2 rad14 strain (AID 165);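 further: 0% = growth equal to vehicle treated cultures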; conditions: S. cerevisiae cln2 rad14 strain, stronger effect = higher value
Procedure, shortened: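 Relative to vehicle controls, growth inhibition of compound-treated cln2 rad14 yeast was recorded.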

[5] = NCI Yeast Anticancer Drug Screen. Data for the bub3 strain (AID 167); conditions: S. cerevisiae bub3 mutant strain, stronger effect = higher value
Procedure, shortened: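 Steps: expose the mutant yeast strain to compound; grow alongside vehicle-treated cultures; measure growth; express inhibition against the vehicle cultures.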

[6] = NCI Yeast Anticancer Drug Screen. Data for the mlh1 rad18 strain (AID 175); conditions: S. cerevisiae mlh1 rad18 strain growth inhibition, stronger effect = higher value
Procedure, shortened: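 Test agents were incubated with a yeast strain of defined genotype (DNA damage repair defect). Inhibition of growth was derived by comparison with vehicle-exposed cultures.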

[7] = at 5.0 µM (retest, dose inferred, filed as 0.5)
[8] = at 50.0 µM (retest, dose inferred, filed as 5.0)

| SMILES | growth inhibition [1, 7] | growth inhibition [1, 8] | growth inhibition ([1]; at 50.0 µM) | growth inhibition [2, 7] | growth inhibition [2, 8] | growth inhibition ([2]; at 50.0 µM) | growth inhibition [3, 7] | growth inhibition [3, 8] | growth inhibition ([3]; at 50.0 µM) | growth inhibition [4, 7] | growth inhibition [4, 8] | growth inhibition ([4]; at 50.0 µM) | growth inhibition [5, 7] | growth inhibition [5, 8] | growth inhibition ([5]; at 50.0 µM) | growth inhibition [6, 7] | growth inhibition [6, 8] | growth inhibition ([6]; at 50.0 µM) |
| --- | --- | --- | --- | --- | --- | --- | --- | --- | --- | --- | --- | --- | --- | --- | --- | --- | --- | --- |
| O=C(/C(=C\I)c1ccccc1)c1ccccc1 | 6% | 6% | 88.5% (active) | -15% | -15% | 92.5% (active) | -8% | -8% | 86.4% (active) | -6% | -6% | 89.9% (active) | -24% | -24% | 90.2% (active) | -13% | -13% | 86.7% (active) |
| CC(=O)OC1CCC2(C)C(CCC3C4=CCC(C5COC(=O)C5)C4(C)CCC32)C1 (stereo not given) | -1% | 79% (active) | 77.2% (active) | 17% | 94% (active) | 61.5% | -5% | 88% (active) | 84.7% (active) | -2% | 89% (active) | 63.1% | 4% | 91% (active) | 59.8% | 11% | 90% (active) | 78.1% (active) |
| CN(C)Cc1ccc2c(c1)c1c(n2Cc2ccccc2)CCCC1 | -2% | 94% (active) | 84.3% (active) | -7% | 84% (active) | 70.2% (active) | -4% | 20% | 90.4% (active) | -5% | 96% (active) | 86.7% (active) | -8% | 96% (active) | 97.9% (active) | 3% | 97% (active) | 97.7% (active) |
| Cc1ccc(O)c(C(c2cc(C)ccc2O)c2ccccc2Cl)c1 | 96% (active) | 99% (active) | 98.2% (active) | 95% (active) | 99% (active) | 99.5% (active) | 91% (active) | 99% (active) | 99.2% (active) | 98% (active) | 99% (active) | 98.6% (active) | 85% (active) | 99% (active) | 98.5% (active) | 97% (active) | 95% (active) | 99% (active) |
| O=C(C=P(c1ccccc1)(c1ccccc1)c1ccccc1)c1ccccc1-c1ccccc1C(=O)C=P(c1ccccc1)(c1ccccc1)c1ccccc1 | 98% (active) | 92% (active) | 87.9% (active) | 99% (active) | 92% (active) | 90.8% (active) | 99% (active) | 87% (active) | 90.5% (active) | 97% (active) | 93% (active) | 88.5% (active) | 99% (active) | 93% (active) | 88.2% (active) | 95% (active) | 88% (active) | 90.4% (active) |
| Oc1cc(F)cc2cccnc12 | 43% | 92% (active) | 92.3% (active) | 46% | 91% (active) | 94.3% (active) | 99% (active) | 99% (active) | 94.1% (active) | 88% (active) | 100% (active) | 92.5% (active) | 100% (active) | 100% (active) | 93.3% (active) | 42% | 99% (active) | 91.3% (active) |
| CCCCCCCCCCCCCCCCC/C=N\NC(=O)CCCC(=O)N/N=C/CCCCCCCCCCCCCCCCC | 1% | -3% | 98.7% (active) | -4% | -2% | 99.1% (active) | -2% | -3% | 98% (active) | 4% | 10% | 99% (active) | 7% | 25% | 99.2% (active) | 2% | -25% | 98.3% (active) |
| CC1/C=C/C=C/CC/C=C/C=C/C=C/C=C/C(OC2OC(C)C(O)C(N)C2O)CC2OC(CC(O)C(O)CCC(O)CC(O)CC(O)CC(=O)OC(C)C(C)C1O)CC(O)C2C(=O)O (stereo not given) | 98% (active) | 100% (active) | 99.3% (active) | 96% (active) | 100% (active) | 99.3% (active) | 56% | 100% (active) | 99.2% (active) | 93% (active) | 100% (active) | 99.1% (active) | 99% (active) | 100% (active) | 99.2% (active) | 97% (active) | 99% (active) | 98.5% (active) |
| O=C(c1ccc(Cl)cc1)C1OC12C(=O)Nc1c(Cl)cc(Cl)cc12 (stereo not given) | 1% | 99% (active) | 99.2% (active) | 3% | 99% (active) | 99.2% (active) | 22% | 99% (active) | 99.2% (active) | 5% | 99% (active) | 99.1% (active) | -1% | 99% (active) | 99.2% (active) | 4% | 99% (active) | 98.5% (active) |
| C1=NC2c3ccccc3Cc3cccc1c32 (stereo not given) | -20% | 94% (active) | 95.4% (active) | -3% | 97% (active) | 95.8% (active) | 7% | 97% (active) | 95.3% (active) | -28% | 96% (active) | 93.6% (active) | 2% | 97% (active) | 93.3% (active) | -13% | 97% (active) | 94.3% (active) |
